The record followed here is PubChem BioAssay (Tox21).

Records with an inconclusive call do not appear. Unmarked numbers belong to inactive results. The source made the active and inactive calls. Unless noted, calls come from the whole dose curve; as a rule, active = well fitted curve in the direction sought with a large enough effect in the repeat runs; inconclusive = weak or mixed curves; inactive = no such curve, though single readings can be large; an effect the other way counts as inactive or inconclusive.

Assay [1] is described as follows: qHTS assay to identify small molecule agonists of the RXR signaling pathway - cell viability counter screen (AID 1159529).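 Note: HEK 293T cells carrying an RXR-alpha UAS beta-lactamase reporter; series mostly up to about 77 µM; nearly all actives have a fitted effect of over 50% in size.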 In outline: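 Viability read-out for the RXR-alpha agonist qHTS: luminescent CellTiter-Glo signal after 30 min at RT. HEK 293T bla reporter cells, 2% charcoal-stripped FBS, 16 hr compound incubation; tetraoctyl ammonium bromide as cytotoxic control.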

Assay [2] is described as follows: qHTS assay to identify small molecule antagonists of the retinoic acid receptor (RAR) signaling pathway (AID 1159552; note: nearly all actives have a fitted effect of over 50% in size). Put shortly:
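Using a RARE-driven luciferase construct in C3RL4 cells, retinol at 1 uM final provided the agonist stimulus while compounds were co-applied. After 6 hours at 37 C, luminescence was recorded to flag inhibitors of retinol signaling.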
For orientation: qHTS replaces the single test concentration by a dilution series.

The nature of assay [3]: qHTS assay to identify small molecule agonists of the retinoic acid receptor (RAR) signaling pathway (AID 1159553). Put shortly: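 Quantitative high-throughput format: the Tox21 10K library was tested on C3RL4 RARE-luciferase cells for 6 hr at 37 C and 5% CO2, with luminescence measured after a 30 min room-temperature reagent step.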
Assay [4] can be described thus: qHTS assay to identify small molecule agonists of the constitutive androstane receptor (CAR) signaling pathway - cell viability counter screen (AID 1224836). Note: series mostly up to about 92 µM; nearly all actives have a fitted effect of over 45% in size. In outline: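 Multiplexed viability check: HepG2-CYP2B6-hCAR cells, 15-point compound dosing, 0.75 uM PK11195 final, 23 h at 37 C, CellTiter-Fluor fluorescence.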
Assay [5] is described as follows: qHTS assay to identify small molecule antagonists of the constitutive androstane receptor (CAR) signaling pathway - cell viability counter screen (AID 1224837). Note: series mostly up to about 92 µM; nearly all actives have a fitted effect of over 45% in size. Put shortly: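 Cells are seeded, rested 4 hr at 37 C/5% CO2, dosed with compound (15-point series) and 50 nM CITCO, incubated a further 23 hr, and then CellTiter-Fluor reagent is added before fluorescence is read. The line is HepG2 with stable hCAR and CYP2B6-2.2kb.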

The nature of assay [6]: qHTS assay to identify small molecule antagonists of the estrogen related receptor signaling pathway with the pleiotropic PPARgamma coactivator (PGC) from Tox21 10K library - cell viability counter screen (AID 1224840; active = well fitted cell-killing curve with a large enough effect in the repeat runs, not every such curve was filed as active; note: nearly all actives have a fitted effect of over 40% in size). In outline:
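Cell viability is measured by CellTiter-Fluor fluorescence in PGC/ERR cells that receive compounds after a 6-hour attachment period and are then incubated 17.5 hours at 37 C.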

A short description of assay [7]: qHTS assay to identify small molecule antagonists of the retinoid acid receptor (RAR) signaling pathway - cell viability counter screen (AID 1159551). Note: nearly all actives have a fitted effect of over 35% in size. In outline: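 ATP-based viability, C3RL4 cells, 6 h at 37 C with 1 uM final retinol co-added after compound; luminescence read 30 min post CellTiter-Glo, RT.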
In assay [8] the target is Luciferin 4-monooxygenase (Photinus pyralis) (UniProt P08659). The assay is described as follows: qHTS assay to identify small molecule inhibitors of firefly luciferase (AID 1224835). For activity change, negative = inhibition: series mostly up to about 120 µM. Note: nearly all actives have a fitted effect of over 25% in size. Note: potency is the fitted concentration of half-maximal effect. Put shortly: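 Inhibition of purified Photinus luciferase is measured by luminescence. Substrate levels (D-luciferin, ATP) sit at their KM values. Each compound is tested in a concentration series.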

Assay [9] can be described thus: qHTS assay to identify small molecule antagonists of the estrogen related receptor signaling pathway with the pleiotropic PPARgamma coactivator (PGC) from Tox21 10K library (AID 1224841; call rule not given here; note: series mostly up to about 92 µM; actives are mostly falling curves and most rising ones were filed inactive; nearly all actives have a fitted effect of over 50% in size). In outline:
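Cells stably carrying the PGC/ERR reporter, seeded at 2,000 per well, received pin-transferred compounds 6 h post-plating. Exposure lasted 18 h at 37 C. Signal: One-Glo luminescence.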

Assay [10] can be described thus: qHTS assay to identify small molecule antagonists of the estrogen related receptor (ERR) signaling pathway from Tox21 library - cell viability counter screen (AID 1224834). Note: nearly all actives have a fitted effect of over 30% in size. Put shortly: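 Compounds in DMSO were pinned onto ERR cells that had been incubated for 6 h, and the plates were held at 37 C for 17.5 h. CellTiter-Fluor reagent was then added and fluorescence was measured after 30 min.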

Assay [11] has as its target Nuclear receptor subfamily 1 group I member 3 (Homo sapiens) (UniProt Q14994). The assay is described as follows: qHTS assay to identify small molecule antagonists of the constitutive androstane receptor (CAR) signaling pathway (AID 1224838).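 Note: HepG2 cells stably expressing hCAR with CYP2B6 luciferase reporter stimulated by CITCO; nearly all actives have a fitted effect of over 40% in size.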 In outline: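 Luminescence from a CYP2B6-2.2kb promoter reporter in hCAR-expressing HepG2 cells reflects CAR signaling. Cells received compounds at 15 concentrations and 50 nM CITCO (final), then incubated 24 h at 37 C/5% CO2.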

For assay [12] the target is unchanged. As to the kind of experiment: qHTS assay to identify small molecule agonists of the constitutive androstane receptor (CAR) signaling pathway (AID 1224839).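 Note: HepG2 cells stably carrying human CAR and a CYP2B6 luciferase reporter; series mostly up to about 92 µM; nearly all actives have a fitted effect of over 15% in size.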 In outline:
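Using human hepatoma HepG2 cells engineered with hCAR and a CYP2B6-2.2kb reporter, 15-concentration compound series were incubated 24 h alongside PK11195 at 0.75 uM final, with luminescence quantified afterwards.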

The nature of assay [13]: qHTS assay to identify small molecule agonists of the estrogen related receptor signaling pathway with the pleiotropic PPARgamma coactivator (PGC) from Tox21 10K library (AID 1224842). Note: nearly all actives have a fitted effect of over 15% in size. In outline: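 Luminescence from One-Glo (30 min, room temperature) measured after PGC/ERR cells had 18 h at 37 C with pinned compound (23 nL in DMSO). Cells had been seeded at 2,000 per well and pre-incubated 6 h.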
% is set by controls: 0 for no effect and ±100 for the full control effect.

Sequence of Nuclear receptor subfamily 1 group I member 3 (Homo sapiens) (Q14994 whole entry, looked up): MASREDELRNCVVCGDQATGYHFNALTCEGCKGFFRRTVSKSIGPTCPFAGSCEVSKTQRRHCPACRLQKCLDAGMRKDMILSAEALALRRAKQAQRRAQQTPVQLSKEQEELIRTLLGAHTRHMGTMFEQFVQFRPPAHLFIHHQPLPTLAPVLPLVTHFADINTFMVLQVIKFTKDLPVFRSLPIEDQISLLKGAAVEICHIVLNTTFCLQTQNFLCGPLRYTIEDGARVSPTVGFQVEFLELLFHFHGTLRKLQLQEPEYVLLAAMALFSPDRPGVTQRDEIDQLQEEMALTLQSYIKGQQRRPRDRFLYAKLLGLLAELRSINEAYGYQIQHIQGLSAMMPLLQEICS
Sequence of Luciferin 4-monooxygenase (Photinus pyralis) (P08659 whole entry, looked up): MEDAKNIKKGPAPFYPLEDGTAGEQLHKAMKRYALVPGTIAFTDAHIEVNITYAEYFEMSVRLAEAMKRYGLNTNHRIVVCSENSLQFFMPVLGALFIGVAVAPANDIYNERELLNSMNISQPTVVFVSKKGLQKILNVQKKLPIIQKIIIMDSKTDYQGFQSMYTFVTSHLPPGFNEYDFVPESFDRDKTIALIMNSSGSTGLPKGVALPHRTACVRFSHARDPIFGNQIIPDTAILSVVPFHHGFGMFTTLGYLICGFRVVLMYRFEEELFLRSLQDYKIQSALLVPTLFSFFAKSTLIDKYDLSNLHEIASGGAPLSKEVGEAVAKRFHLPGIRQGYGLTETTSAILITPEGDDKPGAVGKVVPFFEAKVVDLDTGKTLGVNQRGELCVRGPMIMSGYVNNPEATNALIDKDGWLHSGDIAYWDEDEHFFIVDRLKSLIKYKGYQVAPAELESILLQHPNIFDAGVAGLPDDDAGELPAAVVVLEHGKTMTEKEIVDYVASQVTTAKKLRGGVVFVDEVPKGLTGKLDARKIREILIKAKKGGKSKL

On to `CCOc1cc([N+](=O)[O-])c(OCC)cc1N1CCOCC1`, for which the outcome in [1], in assay [2] and in assay [6] was inactive. The Potency result in [3], in assay [4] and in assay [5] was “inactive” in each case.
For the compound `O=C1c2cccc3c2[C@H](CCC3)CN1[C@@H]1CN2CCC1CC2`, the call in assay [1], in assay [7], in assay [2] and in assay [6] was inactive. For the same compound, the Potency entry in [3], in assay [8], in [4], in assay [5] and in assay [9] was “inactive” throughout.
For the compound `O=C1c2ccccc2C(=O)c2cc(S(=O)(=O)O)ccc21`, the call in assay [1], in assay [7], in assay [2], in assay [11] and in assay [6] was inactive. Also, the Potency result in assay [3], in [10], in [5] and in assay [12] was “inactive” in each case.
Regarding `COC(=O)C1CC(=O)C(C(=O)OC)CC1=O` (configuration not stated), the activity change, negative = cytotoxicity in assay [1] was 8.97% [at 6.97 µM]; in assay [5] it was 2.02% [at 8.39 µM]. Further, the activity, negative = inhibition is -2.77% [at 8.39 µM] in [2] and 1.96% [at 8.39 µM] in assay [9]. In addition, the viability change, negative = cytotoxic in assay [10] is 2.89% [at 8.39 µM]; in assay [6], 11% [at 8.39 µM]. Also, the activity change, negative = inhibition in [8] was 0.09% [at 10.5 µM]. In addition, in [13], the activation was 0.14% [at 8.39 µM].
Consider `N[C@@H](CCC(=O)N[C@@H](CS)C(=O)NCC(=O)O)C(=O)O`, for which the results for the activity change, negative = cytotoxicity in assay [1], in assay [7] and in assay [5] were -1.04% [at 15.8 µM], 0.178% [at 19 µM] and 7.5% [at 19 µM], respectively. The activity, negative = inhibition in assay [2] was 29.9% [at 19 µM]. The Potency entry in [3] is “inactive”. In addition, the viability change, negative = cytotoxic in assay [10] was 0.69% [at 19 µM]; in assay [4], 2.39% [at 19 µM]; in assay [6], 15.7% [at 19 µM].
In the case of `C=C(C)C(=O)OCC(C)(C)COC(=O)C(=C)C`, the outcome in assay [1], in assay [7], in assay [11], in [6] and in [13] was inactive. Moreover, the Potency result in assay [10], in [8], in assay [4], in [5], in [12] and in assay [9] was “inactive” throughout.
Turning to `NNc1nnc(NN)c2ccccc12`, the compound was classed as inactive in assay [1], in assay [7], in [2], in [11] and in [6]. For the same compound, the Potency result in assay [10], in [4], in assay [5] and in assay [12] was “inactive” in each case. For the same compound, in assay [8], the Potency is 17.4 µM (active).
Consider `CC(S)C(=O)NCC(=O)O` (configuration not stated), for which the result in [1], in [7], in assay [2], in [11] and in assay [6] was inactive. For the same compound, the Potency result in assay [10], in assay [4], in [5] and in assay [12] was “inactive” throughout.
Regarding `COc1cc2c(cc1OC)[C@@H]1CC(=O)[C@@H](CC(C)C)CN1CC2`, the call in assay [1], in assay [7], in [11] and in [6] was inactive. Also, the Potency entry in assay [10], in [5] and in assay [12] was “inactive” in each case.
